Inconclusive results are not listed. Values without a mark were called inactive. Activity calls are given as the source filed them. Calls follow the shape of the dose curve; as a rule, active = well fitted activation curve with a large enough effect in the signal ratio in the repeat runs (not every such curve was filed as active); inconclusive = weak or mixed curves; inactive = flat fitted curve, though single readings scatter; the % refers to the signal ratio.
% is scaled to controls: 0 for no effect and ±100 for the full control effect.

The assay is described as follows: qHTS assay to identify small molecule agonists of the TGF-beta/Smad signaling pathway (AID 1346859). To be noted: SBE-bla HEK293T, TGF-beta/Smad beta-lactamase reporter, 5 h; series mostly up to 76.8 µM. The method, boiled down:
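After overnight seeding, SBE-bla HEK 293T cells are dosed with compounds in DMSO and kept 5 hr at 37 C, 5% CO2. LiveBLAzer-type FRET substrate is then applied for 2 hr at room temperature.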
As for `CC(C)=CC(=O)O`, the outcome was inactive. On the same count and under the same terms, for `O=C(O)c1ccccc1S` the value was “inactive”. As to `C=CCSCC1Nc2cc(Cl)c(S(N)(=O)=O)cc2S(=O)(=O)N1` (stereo unspecified), the call was inactive. Same read-out and setting: for `CCCCc1ccc(N)cc1` the value was “inactive”; for `CC(C)COC(=O)c1ccccc1O`, “inactive”; for `CCCCCCCCCCCCCCC`, “inactive”. The same measure, in the same setting: to `O=[N+]([O-])c1ccc(CCO)cc1` belongs “inactive”; to `CCN(CC)S(=O)(=O)c1ccc(C(=O)O)cc1`, “inactive”; to `Nc1ccn(C2CO[C@H](CO)O2)c(=O)n1` (stereo partly specified), “inactive”.

Take `COC(C(=O)O)c1ccccc1` (stereo unspecified): the call was inactive.

Consider `CCCCCCC(CCCCCCCCCCC(=O)OCC(COC(C)=O)OC(C)=O)OC(C)=O` (stereo unspecified), for which the molecule was classed as inactive. For `NCC[C@H](O)C(=O)N[C@@H]1C[C@H](N)[C@@H](O[C@H]2O[C@H](CN)[C@@H](O)[C@H](O)[C@H]2O)[C@H](O)[C@H]1O[C@H]1O[C@H](CO)[C@@H](O)[C@H](N)[C@H]1O`, the activation was 5.03% [at 0.29 µM]. For `NC(=O)c1ncn([C@@H]2O[C@H](CO)[C@@H](O)[C@H]2O)c1N`, the call was inactive.

Take `CCCc1ccccc1O`: the molecule was called inactive. The same measure, in the same setting: for `CO` the value was “inactive”. Same read-out and setting: to `C=CCOCC(O)CS(=O)(=O)O` (stereo unspecified) belongs “inactive”; to `Nc1ncnc2c1ncn2Cc1c(F)cccc1Cl`, “inactive”. The same measure, in the same setting: to `NC(=O)CCCCC1CCSS1` (stereo unspecified) belongs “inactive”; to `Fc1ccccc1-c1ccccc1`, “inactive”; to `CC(C)N1C(=O)c2ccccc2C1=O`, “inactive”. In the case of `O=S(=O)(O)c1ccccc1O`, the molecule was classed as inactive. The same measure, in the same setting: for `COC(=O)CCCCCCCCC(=O)OC` the value was “inactive”. Same read-out and setting: for `c1ccc(CCCc2ccccn2)cc1` the value was “inactive”; for `O=C(O)c1ccc[n+]([O-])c1`, “inactive”; for `NS(=O)(=O)c1cc2c(cc1Cl)NC(CSCc1ccccc1)=NS2(=O)=O`, “inactive”.

In the case of `c1ccc2cnncc2c1`, the result was inactive. `CC1=CC(=O)CCC1`: the result was inactive. The same measure, in the same setting: to `CN(C)N=Nc1ccccc1` belongs “inactive”. Consider `NC(=S)Nc1cccc2ccccc12`, for which the activation is -0.913% [at 6.97 µM]. For the molecule `CC(C)c1cccc(O)c1`, the molecule was classed as inactive. Same read-out and setting: to `NC(N)=NS(=O)(=O)c1ccc(N)cc1` belongs “inactive”; to `CCCCCCCCN(C)CCCCCCCC`, “inactive”; to `CC1(C)SC(C)(C)SC(C)(C)S1`, “inactive”. Same read-out and setting: for `NCCN1CCNC1=O` the value was “inactive”; for `CCCCCCCCCCC1CO1` (stereo unspecified), “inactive”. On the same count and under the same terms, to `C=CCOc1nc(OCC=C)nc(OCC=C)n1` belongs “inactive”.
